The target of experiment [1] is Lysosomal acid glucosylceramidase (Homo sapiens) (UniProt P04062). The experiment is described as follows: Glucocerebrosidase-p2 (AID 348; in the data active means potency below about 10 µM; further: potency means the concentration at half of the fitted maximal effect). Conditions: purified GBA, blue fluorogenic substrate, 40 min. In a few lines: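 Normal human glucocerebrosidase (0.2 nM) with blue fluorogenic substrate (80 uM final) in citrate/phosphate pH 5.9 with 10mM sodium taurocholate, 0.01% tween-20; 40 min RT, NaOH/glycine stop; fluorescence Ex 365/Em 440; AC50 from a titration from 0.6 nM upwards.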

Experiment [2] can be described thus: AP1 Signaling Pathway (AID 357).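 Further: ME-180 reporter cells stimulated with EGF at its EC50 level; on the % scale 0 is the no-effect control and ±100 the full control effect.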 Conditions: ME-180 AP-1-bla reporter, EGF-induced, beta-lactamase ratio, 5 h; at 7.69 µM (top of the series) unless noted. An outline of the steps: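 In this screen, ME-180 cells in Opti-MEM with 0.5% dialyzed FBS received EC50 EGF and compound titrations for 5 h. AP-1 reporter beta-lactamase was detected via CCF4 ratio, giving AC50 for positive and negative modulators.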

Experiment [3] concerns the target Cytochrome P450 1A2 (Homo sapiens) (UniProt P05177). The experiment is described as follows: p450-cyp1a2 (AID 410; calls by dose curve; further: potency means the concentration at half of the fitted maximal effect;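 on activity change, negative = inhibition: -100% = full effect of reference inhibitor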). To be noted: recombinant CYP1A2, luciferin-ME demethylation, luminescence; series mostly up to 57 µM. In a few lines: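 20nM CYP1A2, 100uM Luciferin-ME (=Km), 100mM KPO4; cpd 10 min RT; +NADPH regen, 60 min RT; stop/detect 20 min; luminescence. Normalized to furafylline 57 uM = full inhibition.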

Experiment [4] in a line: NFAT Signaling Pathway (AID 444).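 Further: carbachol stimulus at about its EC50 of 1 µM final; on the % scale 0 is the no-effect control and ±100 the full control effect.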 Conditions: Jurkat NFAT-bla M1, carbachol, beta-lactamase ratio, 5 h; at 7.69 µM (top of the series) unless noted. In a few lines:
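Jurkat cells carrying an NFAT-driven β-lactamase reporter and co-transfected muscarinic M1 receptor were treated with compound plus carbachol (1 uM final, an EC50 level) for 5 h at 37 °C. CCF4 loading followed for 1 h at RT; 460/530 nm ratio gave %activity.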

The nature of experiment [5]: Stat Signaling Pathway (AID 446).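 Further: ME-180 cervical cancer cells given 40 pM IL-6 alongside compound; SIE-controlled beta-lactamase reporter measured as 460/530 nm FRET emission ratio; on the % scale 0 is the no-effect control and ±100 the full control effect.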 Conditions: ME-180 SIE beta-lactamase reporter, IL-6 stimulated, 5 h; at 7.69 µM (top of the series) unless noted. An outline of the steps:
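Emission at 460 and 530 nm (excitation 405 nm) reports SIE-controlled beta-lactamase in ME-180 cells. Cells received compound with 40 pM IL-6 for 5 hrs at 37 C; data scaled between 300 pM IL-6 and 125 nM JAK-inhibitor controls.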

Experiment [6] addresses Glucocorticoid receptor (Homo sapiens) (UniProt P04150). The experiment is described as follows: GR-GFP Redistribution (AID 450;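 active means compounds whose dose series gives a full or clear partial fitted curve of increased nuclear translocation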; further: potency means the concentration at half of the fitted maximal effect). To be noted: U2OS GR-GFP nuclear translocation, laser cytometry, 2 h.
Experiment [7] has the same target. The experiment is described as follows: GR-EFC Redistribution (AID 451; calls by dose curve; further: potency means the concentration at half of the fitted maximal effect). Conditions: CHO-K1 GR-EFC translocation, beta-gal luminescence, 2 h. In a few lines: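 CHO-K1 cells stably expressing nuclear-localized β-gal enzyme acceptor and GR fused C-terminally to the enzyme donor fragment; ligand-driven nuclear translocation restores β-gal by complementation. Compounds titrated up to 46 uM final, 2 h at 37 °C; luminescence read.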

The target of experiment [8] is Mitogen-activated protein kinase 10 (Mus musculus) (UniProt Q61831). The experiment is described as follows: JNK3 AlphaScreen Assay (AID 530).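 Further: kinase came from lysate of stimulated human HepG2 cells; signal reports phosphorylation of biotinylated GST-cJun 1-79 at Ser73 with 10 µM ATP; on the % scale 0 is the no-effect control and ±100 the full control effect.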 Conditions: JNK3 lysate, c-Jun phosphorylation; series mostly up to 57.1 µM. In a few lines:
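Biotinylated GST-cJun(1-79) served as substrate for JNK3 in HepG2 lysates stimulated with IL-1beta and TNF-alpha. ATP was 10 uM final, pH 7.6. Ser73 phosphorylation was quantified by AlphaScreen (680 nm excitation).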
(Bead proximity is the source of the signal in Alpha formats.)

Experiment [9] has as its target Cytochrome P450 3A4 (Homo sapiens) (UniProt P08684). Put plainly: qHTS Assay for Inhibitors and Substrates of Cytochrome P450 3A4 (AID 884; active means well fitted curve in the direction sought with a large enough effect; an effect the other way counts as inactive or inconclusive; further: potency means the concentration at half of the fitted maximal effect; nearly all actives have a fitted effect of over 50% in size). Conditions: recombinant CYP3A4, Luciferin-PPXE luminescence; series mostly up to 57.1 µM. An outline of the steps: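 Luminescent readout of luciferin produced by CYP3A4 (20 nM) dealkylation of Luciferin-PPXE, 25 uM (its KM). NADPH-driven reaction ran 60 min at RT after 10 min compound preincubation; data scaled to 57 uM ketoconazole as 100% inhibition.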
On the technique in general: Quantitative high-throughput screening tests each substance at several concentrations.

The target is the same in experiment [10]. Put plainly: qHTS Assay for Activators of Cytochrome P450 3A4 (AID 885; active means well fitted curve in the direction sought with a large enough effect; an effect the other way counts as inactive or inconclusive; further: nearly all actives have a fitted effect of over 65% in size). To be noted: recombinant CYP3A4, Luciferin-PPXE luminescence, 60 min; series mostly up to 57.1 µM. In a few lines: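 Activators are scored by enhanced luminescence from CYP3A4 conversion of luciferin-PPXE (25uM, equal to KM) to luciferin, after 60 min at RT with an NADPH-regenerating system.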

The nature of experiment [11]: Confirmation and Secondary Assay for Modulators of Hemoglobin Beta Chain Splicing at IVS2 654 locus (AID 910; active means well fitted curve in the direction sought with a large enough effect; an effect the other way counts as inactive or inconclusive; further: % of control where 0% means no effect). To be noted: HeLa EGFP-654 splicing reporter, GFP fluorescence, 48 h; series mostly up to 38.3 µM. An outline of the steps: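 HeLa cells stably carrying EGFP interrupted by mutant beta-globin IVS2-654 intron (CMV-driven) were treated with compound for 2 days at 37C; corrected splicing was scored as total peak GFP intensity per well (488 nm excitation, 500-520 nm emission).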

Experiment [12] is described as follows: Confirmation and Secondary Assay for Modulators of Hemoglobin Beta Chain Splicing at IVS2 705 locus (AID 930; active means well fitted curve in the direction sought with a large enough effect; an effect the other way counts as inactive or inconclusive;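 further: HeLa cells stably expressing the EGFP-705 splicing reporter; GFP fluorescence per well restored by corrected splicing of the IVS2-705 intron in EGFP; % of control where 0% means no effect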). To be noted: HeLa EGFP-705 splicing reporter, GFP fluorescence, 48 h; series mostly up to 38.3 µM. An outline of the steps:
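Read-out: total peak GFP fluorescence per well (488 nm excitation, 500-520 nm emission) by laser-scanning cytometry. Cells: HeLa EGFP-705 splicing reporter, 2 days compound exposure in Optimem/2% FCS.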

The nature of experiment [13]: qHTS Assay for Lipid Storage Modulators (AID 1519; calls by dose curve). To be noted: Drosophila S3 cells, BODIPY lipid droplet/cell ratio, laser cytometry, cells loaded with oleic acid; for activity change, negative = inhibition: at 57.5 µM (top of the series). An outline of the steps: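 Cells seeded at 5,000 per well were treated with compounds over a concentration series and loaded with oleic acid (400 uM, as added). Lipid droplet fluorescence (488 nm excitation, 500-530 nm channel) was read by laser-scanning cytometry and normalized to 20 uM Triacsin C.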

The target in experiment [14] is 3',5'-cyclic-AMP phosphodiesterase 4B (Homo sapiens) (UniProt Q07343). Put plainly: qHTS Assay for Inhibitors of PDE-IV (AID 607; active means well fitted activation curve with a large enough effect in the main read-out, with a control signal flat, not every such curve was filed as active; further: % of control where 0% means no effect). To be noted: HEK293 ACTOne CNG channel cells, membrane potential fluorescence; series mostly up to 22.9 µM. An outline of the steps: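 The readout is membrane depolarisation from a cAMP-sensing CNG channel, detected with a potential dye at ex 535/em 590. Cells were HEK293-derived (endogenous PDE-IV) at 1000 cells/well, titrated up to 22.9 uM final.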

A short description of experiment [15]: qHTS Assay for Identification of Small Molecule Agonists for Hypoxia Response Element Signaling Pathway (AID 914; active means well fitted activation curve with a large enough effect in the signal ratio, with a control signal flat, not every such curve was filed as active; the % refers to the signal ratio; further: % of control where 0% means no effect). Conditions: ME-180 (cervical carcinoma) HRE-bla reporter, beta-lactamase ratio, CoCl2, 17 h; activation: stronger effect = higher value. An outline of the steps: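 HRE-bla ME-180 cells, overnight plating in Opti-MEM with 0.5% dialyzed FBS; cpd titration + EC50 CoCl2, 17 h, 37 degrees Celsius; CCF4 2.5 h RT; 460/530 nm ratio; AC50.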

Experiment [16] addresses Ubiquitin carboxyl-terminal hydrolase 1 (Homo sapiens) (UniProt O94782). The experiment is described as follows: Inhibitors of USP1/UAF1: Pilot qHTS (AID 504865; active means well fitted curve in the direction sought with a large enough effect; an effect the other way counts as inactive or inconclusive; further: nearly all actives have a fitted effect of over 35% in size; further: potency means the concentration at half of the fitted maximal effect). To be noted: purified USP1/UAF1, Ub-rhodamine cleavage fluorescence; series mostly up to 54.9 µM. In a few lines:
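USP1/UAF1 complex (1nM) preincubated with compound 15 min at room temperature, then Ub-Rho substrate (150nM final) added. Fluorescence read kinetically at 480/540 nm, 6 reads every 60 seconds. Buffer: 50mM HEPES pH 7.8, 0.5mM EDTA, 0.1 mg/ml BSA, 1mM TCEP, 0.01% Tween-20.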

Setting [17] is: measured here: cell count channel max response.
Where [18] appears, read: measured here: lipid channel max response.

Records with an inconclusive call do not appear. Active and inactive are the calls of the source. Unless noted, the call rests on the fitted dose curve; in most records, active means well fitted curve in either direction with a large enough effect (not every such curve was filed as active); inconclusive means small, poorly fitted or top-dose-only effect, or another doubt; inactive means flat fitted curve, though single readings scatter. A value given as a limit tells only on which side of the number the result lay.

Chain of 3',5'-cyclic-AMP phosphodiesterase 4B (Homo sapiens) (Q07343 whole entry, looked up): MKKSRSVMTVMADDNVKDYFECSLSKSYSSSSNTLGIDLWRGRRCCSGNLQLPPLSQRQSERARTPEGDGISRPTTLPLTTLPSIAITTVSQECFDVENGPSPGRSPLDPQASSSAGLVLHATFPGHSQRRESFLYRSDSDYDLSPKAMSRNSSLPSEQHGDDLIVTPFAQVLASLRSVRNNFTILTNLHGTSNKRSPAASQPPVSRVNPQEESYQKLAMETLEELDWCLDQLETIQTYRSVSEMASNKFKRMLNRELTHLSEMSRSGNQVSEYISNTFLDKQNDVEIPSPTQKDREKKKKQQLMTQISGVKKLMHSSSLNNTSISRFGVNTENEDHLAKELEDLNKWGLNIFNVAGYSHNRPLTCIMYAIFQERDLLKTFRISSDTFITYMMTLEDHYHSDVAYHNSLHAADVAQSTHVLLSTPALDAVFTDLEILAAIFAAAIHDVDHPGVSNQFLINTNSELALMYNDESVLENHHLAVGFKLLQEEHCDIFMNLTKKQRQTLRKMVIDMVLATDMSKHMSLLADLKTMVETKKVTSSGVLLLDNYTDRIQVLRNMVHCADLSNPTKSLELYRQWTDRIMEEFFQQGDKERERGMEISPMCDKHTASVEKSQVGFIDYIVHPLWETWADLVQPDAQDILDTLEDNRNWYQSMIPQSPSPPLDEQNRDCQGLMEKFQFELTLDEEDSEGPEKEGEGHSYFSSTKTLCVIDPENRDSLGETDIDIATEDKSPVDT
Chain of Cytochrome P450 3A4 (Homo sapiens) (P08684 whole entry, looked up): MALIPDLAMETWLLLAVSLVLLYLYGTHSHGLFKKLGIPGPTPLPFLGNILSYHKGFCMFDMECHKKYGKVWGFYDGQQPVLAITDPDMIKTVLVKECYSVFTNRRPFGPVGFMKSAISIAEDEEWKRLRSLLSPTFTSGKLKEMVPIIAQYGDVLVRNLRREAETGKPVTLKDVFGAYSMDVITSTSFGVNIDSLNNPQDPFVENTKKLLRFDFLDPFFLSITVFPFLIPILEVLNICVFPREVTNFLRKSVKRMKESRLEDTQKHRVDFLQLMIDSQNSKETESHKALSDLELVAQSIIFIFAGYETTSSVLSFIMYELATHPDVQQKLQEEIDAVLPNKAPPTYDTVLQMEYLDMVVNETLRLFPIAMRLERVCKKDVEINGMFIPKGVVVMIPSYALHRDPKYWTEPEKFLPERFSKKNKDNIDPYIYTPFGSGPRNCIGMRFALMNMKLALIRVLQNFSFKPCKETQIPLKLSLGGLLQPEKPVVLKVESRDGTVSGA
Chain of Cytochrome P450 1A2 (Homo sapiens) (P05177 whole entry, looked up): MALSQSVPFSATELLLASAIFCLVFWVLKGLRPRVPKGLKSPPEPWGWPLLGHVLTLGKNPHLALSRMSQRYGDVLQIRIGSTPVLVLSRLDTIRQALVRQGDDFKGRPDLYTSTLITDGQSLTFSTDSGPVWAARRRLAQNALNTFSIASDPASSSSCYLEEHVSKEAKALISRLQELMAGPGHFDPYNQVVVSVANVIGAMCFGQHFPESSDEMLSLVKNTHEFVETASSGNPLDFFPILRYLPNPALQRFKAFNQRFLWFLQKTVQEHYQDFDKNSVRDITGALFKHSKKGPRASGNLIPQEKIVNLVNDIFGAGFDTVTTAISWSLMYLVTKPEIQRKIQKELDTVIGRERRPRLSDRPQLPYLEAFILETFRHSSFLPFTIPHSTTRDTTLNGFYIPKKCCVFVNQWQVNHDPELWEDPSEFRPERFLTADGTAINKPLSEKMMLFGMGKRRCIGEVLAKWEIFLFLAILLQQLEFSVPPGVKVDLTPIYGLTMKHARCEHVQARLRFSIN
Chain of Glucocorticoid receptor (Homo sapiens) (P04150 whole entry, looked up, the tested form may be a part): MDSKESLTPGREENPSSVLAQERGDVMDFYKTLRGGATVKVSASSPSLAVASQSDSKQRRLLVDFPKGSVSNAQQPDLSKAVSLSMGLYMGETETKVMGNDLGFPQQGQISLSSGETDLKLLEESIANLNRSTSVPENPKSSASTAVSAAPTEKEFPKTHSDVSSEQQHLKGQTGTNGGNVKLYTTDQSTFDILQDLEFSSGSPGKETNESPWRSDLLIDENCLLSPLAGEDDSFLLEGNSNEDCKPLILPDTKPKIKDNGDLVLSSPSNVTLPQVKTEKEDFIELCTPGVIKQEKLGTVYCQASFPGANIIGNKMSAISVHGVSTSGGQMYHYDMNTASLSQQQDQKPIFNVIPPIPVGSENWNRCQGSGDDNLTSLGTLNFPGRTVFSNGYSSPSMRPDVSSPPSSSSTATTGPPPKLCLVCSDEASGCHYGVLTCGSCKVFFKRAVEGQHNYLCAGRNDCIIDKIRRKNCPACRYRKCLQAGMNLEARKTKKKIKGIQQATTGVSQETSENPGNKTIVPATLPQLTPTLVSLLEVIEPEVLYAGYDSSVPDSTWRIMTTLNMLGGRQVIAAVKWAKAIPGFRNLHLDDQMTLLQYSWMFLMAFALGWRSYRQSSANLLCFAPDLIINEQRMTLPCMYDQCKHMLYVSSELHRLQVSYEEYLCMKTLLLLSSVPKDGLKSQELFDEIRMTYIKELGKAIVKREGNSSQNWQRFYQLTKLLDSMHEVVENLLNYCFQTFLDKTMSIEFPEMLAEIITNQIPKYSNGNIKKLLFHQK
Chain of Lysosomal acid glucosylceramidase (Homo sapiens) (P04062 whole entry, looked up): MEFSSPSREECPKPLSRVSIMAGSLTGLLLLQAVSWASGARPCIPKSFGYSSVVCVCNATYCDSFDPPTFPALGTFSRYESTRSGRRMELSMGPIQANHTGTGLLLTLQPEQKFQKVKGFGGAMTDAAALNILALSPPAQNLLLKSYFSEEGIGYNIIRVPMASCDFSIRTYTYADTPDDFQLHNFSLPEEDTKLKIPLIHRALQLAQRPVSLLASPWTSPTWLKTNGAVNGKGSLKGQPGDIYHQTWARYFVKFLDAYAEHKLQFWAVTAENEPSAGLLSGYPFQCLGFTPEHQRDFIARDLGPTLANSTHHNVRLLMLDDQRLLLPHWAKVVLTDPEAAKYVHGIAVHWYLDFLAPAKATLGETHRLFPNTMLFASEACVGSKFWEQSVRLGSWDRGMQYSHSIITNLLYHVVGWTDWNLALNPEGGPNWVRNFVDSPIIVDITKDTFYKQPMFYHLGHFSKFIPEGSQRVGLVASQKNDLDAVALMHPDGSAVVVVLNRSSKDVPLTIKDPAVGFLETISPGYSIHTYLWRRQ
Chain of Ubiquitin carboxyl-terminal hydrolase 1 (Homo sapiens) (O94782 whole entry, looked up): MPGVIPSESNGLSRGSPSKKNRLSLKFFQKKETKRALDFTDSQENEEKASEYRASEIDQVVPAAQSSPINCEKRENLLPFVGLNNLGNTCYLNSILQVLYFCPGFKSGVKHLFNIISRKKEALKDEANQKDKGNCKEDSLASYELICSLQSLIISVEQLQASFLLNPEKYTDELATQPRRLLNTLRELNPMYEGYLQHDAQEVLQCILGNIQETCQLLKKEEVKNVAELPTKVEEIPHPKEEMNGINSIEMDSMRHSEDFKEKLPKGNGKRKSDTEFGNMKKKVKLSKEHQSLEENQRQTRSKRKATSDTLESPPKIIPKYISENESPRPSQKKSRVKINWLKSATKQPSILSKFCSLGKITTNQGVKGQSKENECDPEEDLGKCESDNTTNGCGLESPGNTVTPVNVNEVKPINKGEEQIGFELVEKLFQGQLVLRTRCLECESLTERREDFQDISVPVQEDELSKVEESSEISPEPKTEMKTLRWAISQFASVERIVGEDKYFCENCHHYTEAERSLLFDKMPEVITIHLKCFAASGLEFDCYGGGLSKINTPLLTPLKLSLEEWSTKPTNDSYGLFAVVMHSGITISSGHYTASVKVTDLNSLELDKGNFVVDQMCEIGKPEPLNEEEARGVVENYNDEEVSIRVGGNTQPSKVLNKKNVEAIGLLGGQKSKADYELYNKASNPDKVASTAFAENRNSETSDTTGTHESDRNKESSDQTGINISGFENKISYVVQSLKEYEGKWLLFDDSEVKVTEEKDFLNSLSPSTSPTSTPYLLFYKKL

Regarding `COCCNc1nc(-c2cccc(OC)c2)nc2ccccc12`, the Potency is > 11.4 µM (inactive) in experiment [1]; 0.2 µM (active) in experiment [3]; > 46 µM (inactive) in experiment [6]; > 46 µM (inactive) in experiment [7]; 5.01 µM (active) in [9]. For the same compound, the activity change, negative = inhibition in experiment [2] is -3.79% (inactive); in experiment [4], 0.846% (inactive); in experiment [13] it was -5.01% (inactive). In addition, in experiment [5], the activity, negative = inhibition is -13.7% (inactive). Further, the Potency entry in experiment [8], in [10] and in experiment [11] was “inactive” in each case. Also, the result in [12] was inactive. For the same compound, the max response in experiment [13] (setting [17]) was 5.13%; in experiment [13] (setting [18]) it was -0.48%.

On to `CC(=O)N1CCC2(CC1)CCN(c1ccncc1)CC2`, for which the figures for the Potency in experiment [1] and in experiment [7] were > 11.4 µM (inactive) and > 46 µM (inactive), respectively. For the same compound, the activity change, negative = inhibition is -3.43% (inactive) in experiment [2], -17.4% (inactive) in experiment [4] and -1.07% (inactive) in experiment [13]. Besides, the Potency entry in experiment [3], in experiment [8] and in [14] was “inactive” throughout. In addition, in experiment [5], the activity, negative = inhibition was -6.23% (inactive). The results for the max response in experiment [13] (setting [17]) and in experiment [13] (setting [18]) were -6.73% and -6.95%, respectively.

On to `N#CCCn1c(=O)cnc2cnc(N3CCNCC3)nc21`, for which the Potency in [1] was > 11.4 µM (inactive); in [3], 12.6 µM (active); in experiment [6] it was > 9.22 µM (inactive); in [7], > 46 µM (inactive). Besides, the activity change, negative = inhibition is -10.6% (inactive) in experiment [2], 3.67% (inactive) in [4] and 4.17% (inactive) in [13]. Besides, in [5], the activity, negative = inhibition was -12.7% (inactive). Also, the Potency result in experiment [8] and in [14] was “inactive” throughout. Also, the max response in experiment [13] (setting [17]) was determined as 14.3%; in [13] (setting [18]) it was 19.4%.

Regarding `COc1cccc(Nc2ncc3nc(C)c(=O)n(CCC#N)c3n2)c1`, the Potency in experiment [1] is > 11.4 µM (inactive); in experiment [3], 1.26 µM (active); in experiment [6] it was > 9.22 µM (inactive); in experiment [7] it was > 46 µM (inactive). In addition, the activity change, negative = inhibition was -18.4% (inactive) in experiment [2], 4.34% (inactive) in [4] and -10.8% (inactive) in experiment [13]. Besides, the activity, negative = inhibition in experiment [5] was -8.39% (inactive). In addition, the Potency result in experiment [8], in experiment [14] and in experiment [10] was “inactive” in each case. Moreover, the max response is -22.6% in experiment [13] (setting [17]) and -28.8% in experiment [13] (setting [18]).

`COc1ccccc1CNc1ccnc(-c2ccccc2C(F)(F)F)n1`: the Potency in experiment [1] was > 11.4 µM (inactive); in [3] it was 10 µM (active); in experiment [6] it was > 46 µM (inactive); in experiment [7] it was > 46 µM (inactive); in [16], 20 µM (active). Also, the activity change, negative = inhibition in [2] was -18.3% (inactive); in experiment [4], -19.1% (inactive); in experiment [13], 5.29% (inactive). Further, the activity, negative = inhibition in experiment [5] is 4.24% (inactive). Moreover, the Potency result in [8], in experiment [14] and in [10] was “inactive” each time. Further, the activation in experiment [15] was -5.47% (inactive). For the same compound, the outcome in experiment [12] was inactive. Further, the max response in [13] (setting [17]) was -3.33%; in experiment [13] (setting [18]), 2.88%.

On to `COc1ccc2[nH]cc(CCNc3ncnc4ccc(-c5ccccc5CN(C)C)cc34)c2c1`, for which the Potency is > 11.4 µM (inactive) in experiment [1]; 31.6 µM (active) in [3]; > 46 µM (inactive) in experiment [6]; > 46 µM (inactive) in [7]; 1.58 µM (active) in experiment [9]. For the same compound, the figures for the activity change, negative = inhibition in [2], in experiment [4] and in experiment [13] were -1.42% (inactive), -18.9% (inactive) and 7.35% (inactive), respectively. Besides, the activity, negative = inhibition in experiment [5] is 0.00328% (inactive). Further, the Potency entry in [8], in [14], in [10], in experiment [11] and in experiment [16] was “inactive” each time. For the same compound, in experiment [12], the compound was classed as inactive. The max response in experiment [13] (setting [17]) was -2.58%; in experiment [13] (setting [18]) it was 5.15%.
